Data from PubChem BioAssay (NCI).
The panel holds about 83,000 compounds, 20% with a hit somewhere; the sample as a whole holds those more often.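 96-well plates, one dose, 48 hours. Percent growth reported; active if below 10.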 The source made the active and inactive calls.

Experiments:
Assay in all cases: NCI-60 one-dose screen, 48 h (100 = growth as untreated, 0 = no growth, -100 = all killed)
Conditions in all cases: 10 µM unless noted
T-47D breast = tested on: T-47D breast
BT-549 breast = tested on: BT-549 breast
MDA-MB-435 melanoma = tested on: MDA-MB-435 melanoma
SW-620 colon = tested on: SW-620 colon
MCF7 breast = tested on: MCF7 breast
HCT-116 colon = tested on: HCT-116 colon
HCC-2998 colon = tested on: HCC-2998 colon
KM12 colon = tested on: KM12 colon
MDA-MB-468 breast = tested on: MDA-MB-468 breast

Measured: growth

Cc1cccc(NC(=O)[C@]23CCC(C)(C)CC2C2=CCC4[C@@]5(C)C[C@@H](O)[C@H](O)[C@@](C)(CO)C5CC[C@@]4(C)[C@]2(C)CC3)c1 (some centres not stated)
active: BT-549 breast 8.83% | MCF7 breast -6.63% | HCT-116 colon 1.25% | HCC-2998 colon -64% | KM12 colon 3.56% | MDA-MB-468 breast -8.73%
inactive: T-47D breast 13.5% | MDA-MB-435 melanoma 25.5% | SW-620 colon 33.2%

COc1ccc(C2=NN(C(C)=O)C(c3ccc(OCc4ccc(Cl)cc4)c(OC)c3)C2)cc1OC (configuration not stated)
inactive: T-47D breast 10.2% | BT-549 breast 33.8% | MDA-MB-435 melanoma 43% | SW-620 colon 61.2% | MCF7 breast 20.1% | HCT-116 colon 35.3% | HCC-2998 colon 83.4% | KM12 colon 39% | MDA-MB-468 breast 31.1%

O=C(c1ccc(OCCN2CCOCC2)cc1)C1[C@H](c2ccc(Cl)cc2)[C@@H](c2ccccc2)NC12C(=O)Nc1ccc(Cl)cc12 (some centres not stated)
active: MCF7 breast 4.28% | HCC-2998 colon -30% | MDA-MB-468 breast -7.83%
inactive: T-47D breast 34.6% | BT-549 breast 57.1% | MDA-MB-435 melanoma 42% | SW-620 colon 41.5% | HCT-116 colon 11.5% | KM12 colon 16.4%

COc1ccc(-c2ccnc(SCc3cc4cc(Cl)ccc4[nH]c3=O)n2)cc1
active: BT-549 breast -18.5%
inactive: T-47D breast 62.1% | MDA-MB-435 melanoma 68.5% | SW-620 colon 69.1% | MCF7 breast 73% | HCT-116 colon 26.6% | HCC-2998 colon 100% | KM12 colon 94.7% | MDA-MB-468 breast 54.9%

COc1ccc2[nH]cc(-c3nnc(N)nc3-c3cn(C)c4ncc(Br)cc34)c2c1
inactive: T-47D breast 62.5% | BT-549 breast 64.1% | MDA-MB-435 melanoma 81.9% | SW-620 colon 87.9% | MCF7 breast 68.7% | HCT-116 colon 79.6% | HCC-2998 colon 80.2% | KM12 colon 75.5% | MDA-MB-468 breast 42.9%

Cc1ccc(-c2nc(Nc3ccccc3S(N)(=O)=O)c3ccccc3n2)cc1
inactive: T-47D breast 90.8% | BT-549 breast 115% | MDA-MB-435 melanoma 85.4% | SW-620 colon 85.8% | MCF7 breast 81.6% | HCT-116 colon 40% | HCC-2998 colon 104% | KM12 colon 65.3% | MDA-MB-468 breast 98.4%

C=C1CC[C@@H]2[C@]3(C)COC(c4ccccc4)O[C@@H]3CC[C@@]2(C)[C@@H]1C/C=C1/C(=O)OCC1OC(C)=O (some centres not stated)
active: T-47D breast -45.1% | BT-549 breast -93.5% | MDA-MB-435 melanoma -29.3% | SW-620 colon -49.1% | MCF7 breast -56.7% | HCT-116 colon -94.7% | HCC-2998 colon -76.2% | KM12 colon -9.91% | MDA-MB-468 breast -89.8%

CC(C)c1sc(NC(=O)c2cc(NC(=O)c3cc(NC(=O)c4cscn4)cn3C)cn2C)nc1C(=O)NCCCN(C)C
active: BT-549 breast -7.36% | MDA-MB-435 melanoma 2.17% | HCT-116 colon -79.5% | HCC-2998 colon -74.9% | MDA-MB-468 breast -62.7%
inactive: T-47D breast 13% | SW-620 colon 20.5% | MCF7 breast 24.5% | KM12 colon 59.2%

CN1C(=O)/C(=C/c2ccc(C(=O)Nc3ncc(Cc4ccc(Cl)cc4Cl)s3)cc2)SC1=S
active: MDA-MB-435 melanoma -4.21% | MDA-MB-468 breast -9.37%
inactive: T-47D breast 23.9% | BT-549 breast 31.6% | SW-620 colon 45.1% | MCF7 breast 30.6% | HCT-116 colon 29.6% | HCC-2998 colon 40.4% | KM12 colon 15.5%

COc1cc2c(c(OC)c1OC)C(=O)CC(c1cccc(NC(=O)c3cc([N+](=O)[O-])ccc3Cl)c1)O2 (configuration not stated)
active: BT-549 breast -11% | SW-620 colon -6.32% | HCT-116 colon -66.1% | KM12 colon -54.7% | MDA-MB-468 breast -13.7%
inactive: T-47D breast 23.6% | MDA-MB-435 melanoma 28.5% | MCF7 breast 11.7% | HCC-2998 colon 33%

C#CCOc1cc(N(CC)CC)ccc1C(C(=O)NC(C)(C)C)N(C(=O)C1CCc2cc(F)ccc2O1)c1ccccc1F (configuration not stated)
inactive: T-47D breast 30.2% | BT-549 breast 40.3% | MDA-MB-435 melanoma 35.9% | SW-620 colon 42.1% | MCF7 breast 16.6% | HCT-116 colon 20.5% | HCC-2998 colon 73.2% | KM12 colon 18.8% | MDA-MB-468 breast 25.5%

COc1ccc(-c2nc3cc(C)ccc3n2CC(=O)N=Nc2c(O)[nH]c3ccc(OC)cc23)cc1
active: T-47D breast -60% | BT-549 breast -85.4% | MDA-MB-435 melanoma -67.8% | SW-620 colon -48.2% | MCF7 breast -50.3% | HCT-116 colon -97.4% | HCC-2998 colon -67.9% | KM12 colon -79.5% | MDA-MB-468 breast -77.1%

Nc1nc(-c2ccccc2)c(N=Nc2ccc([N+](=O)[O-])cc2Cl)s1
inactive: T-47D breast 40.7% | BT-549 breast 82.9% | MDA-MB-435 melanoma 87.1% | SW-620 colon 90.3% | MCF7 breast 68.1% | HCT-116 colon 70.1% | HCC-2998 colon 99.9% | KM12 colon 90.4% | MDA-MB-468 breast 55.8%
